T cruzi growth-1 = T. cruzi proliferation inhibition. T. cruzi beta-gal in NIH3T3, GalScreen luminescence, 90 h. inhibition, % at 8.34 µM. 77,000 compounds, 5.9% hits;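 active means mean inhibition above about 93%, with at least 55% of replicates each passing it, limit read from the data, passing the limit was not always enough; inconclusive means only one of those two conditions holds; inactive means neither condition holds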
Pf Dd2 growth = blocks growth of Plasmodium falciparum Dd2 parasites. activity change, % at 10 µM. P. falciparum Dd2 growth, SYBR Green, 72 h; active compounds read low. AID 1159554. 94,000 compounds, 2.3% hits; in the data active means activity change below about -80%; inconclusive means no clear call, values can overlap the other calls
C diff growth = blocks growth of Clostridium difficile; growth activity, negative = inhibition, % at 16 µg/mL (by protocol); Clostridium difficile clinical isolate growth, OD600, 24 h; active compounds read low; 86,000 compounds, 0.25% hits;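 active means mean growth activity at or below -80% and every replicate also at or below -80%; inconclusive means mean at or below -80% but some replicate above -80%; inactive means mean growth activity above -80%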
T cruzi growth-2 = inhibitors of T. cruzi proliferation. 5,600 compounds, 72% hits. inhibition, % at 8.35 µM. shares compounds with T cruzi growth-1. T. cruzi beta-gal in NIH3T3, GalScreen luminescence, 90 h. AID 651739;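 active means mean replicate inhibition above about 95% and at least 55% of replicates individually reaching it, limit read from the data; inconclusive means only one of the two criteria is met; inactive means neither criterion is met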
T cruzi growth-3 = inhibitors of T. cruzi proliferation | shares compounds with T cruzi growth-1 | T. cruzi beta-gal in NIH3T3, GalScreen luminescence, 90 h | inhibition, % at 2.09 µM | 5,600 compounds, 21% hits | AID 651740;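 active means mean inhibition above about 95%, with at least 55% of replicates also reaching it, limit read from the data; inconclusive means meets just one of the two conditions; inactive means meets neither condition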
NIH3T3 tox = NIH/3T3 (mouse) viability loss. shares compounds with T cruzi growth-1. NIH/3T3 viability, CellTiter-Glo ATP luminescence, 90 h. cytotoxicity (signal decrease), % at 8.35 µM. 5,600 compounds, 14% hits;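 active means mean signal decrease across replicates above about 35% based on untreated-well scatter, with enough replicates individually passing, limit read from the data; inconclusive means no rule stated though some were filed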
3T3 cytotox 2 = NIH/3T3 (mouse) viability loss | 5,600 compounds, 56% hits | NIH/3T3 viability, CellTiter-Glo ATP luminescence, 90 h | shares compounds with T cruzi growth-1 | inhibition, % at 24.9 µM;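 active means mean loss of cell viability signal at or above a set limit, and enough replicates individually reaching it; inconclusive means meets only the mean limit or only the replicate share; inactive means meets neither condition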
Large screens that a line does not name were inactive (follow-up assays come after a bar, where shown); ! = not active in a repeat. A selection: hits, their analogues and other compounds. The true share with any hit is near 6.7%.

C[C@@H]1CN([C@H](C)CO)C(=O)c2cccc(NC(=O)c3cnccn3)c2O[C@@H]1CN(C)Cc1ccc(Cl)c(Cl)c1	none
CC(=O)N[C@H]1CC[C@@H](CCNC(=O)Nc2ccc(C(F)(F)F)cc2)O[C@@H]1CO	none
C[C@@H]1CN([C@@H](C)CO)C(=O)c2cc(C3=CCCC3)cnc2O[C@@H]1CN(C)Cc1cccc(F)c1	T cruzi growth-1 inconclusive | T cruzi growth-2 110 | T cruzi growth-3 inactive | NIH3T3 tox inactive | 3T3 cytotox 2 inactive
C[C@@H]1CN([C@H](C)CO)C(=O)c2cc(NC(=O)NC3CCCCC3)ccc2O[C@@H](C)CCCCO[C@H]1CN(C)C(=O)NC1CCCCC1	none
CN1c2ccc(-c3ccc(F)cc3)cc2[C@@H]2[C@@H](CCN2C(=O)c2ccncc2)[C@H]1CO	none
Cc1ccccc1S(=O)(=O)N1CCCCN2[C@H](CO)[C@@H](c3ccc(-c4ccccc4)cc3)[C@H]2C1	none
O=C(C[C@H]1CC[C@H]2[C@@H](COC[C@H](O)CN2Cc2cccc(C(F)(F)F)c2)O1)NCc1ccccc1	none (no result: C diff growth)
O=C(CC1CC1)N1[C@@H](CO)[C@H](c2ccccc2)C12CN(Cc1ccncc1)C2	none (no result: T cruzi growth-1)
Cc1noc(C)c1S(=O)(=O)Nc1cccc2c1O[C@@H](CN(C)Cc1ccc(-c3ccccc3)cc1)[C@@H](C)CN([C@@H](C)CO)C2=O	none (no result: C diff growth)
O=C(Nc1ccc(F)cc1)N1C[C@H]2[C@@H](c3ccccc31)[C@@H](CO)N2C(=O)c1ccccn1	none
COc1ccc(S(=O)(=O)N(C)C[C@@H]2Oc3cc(C#CC4CC4)ccc3S(=O)(=O)N([C@@H](C)CO)C[C@H]2C)cc1	T cruzi growth-1 112 | T cruzi growth-2 102 | T cruzi growth-3 inactive | NIH3T3 tox 53 | 3T3 cytotox 2 40
COc1cccc(-c2ccc3c(c2)O[C@H](CN(C)Cc2cccnc2)[C@H](C)CN([C@@H](C)CO)S3(=O)=O)c1	T cruzi growth-1 100 | T cruzi growth-2 97 | T cruzi growth-3 101 | NIH3T3 tox 63 | 3T3 cytotox 2 66
CS(=O)(=O)N1CCCCN2[C@H](C1)[C@@H](c1ccc(C#Cc3ccccn3)cc1)[C@@H]2CO	T cruzi growth-1 103.9 | T cruzi growth-2 111.8 | T cruzi growth-3 inactive | NIH3T3 tox inactive | 3T3 cytotox 2 inactive
C[C@H](CO)N1C[C@H](C)[C@H](CN(C)C(=O)Nc2ccc(F)cc2)OCCCC[C@H](C)Oc2ccc(NC(=O)Nc3ccccc3)cc2C1=O	T cruzi growth-1 122.6 | T cruzi growth-2 107.3 | T cruzi growth-3 inactive | NIH3T3 tox inactive | 3T3 cytotox 2 inactive
C[C@H]1CN([C@@H](C)CO)S(=O)(=O)c2ccc(C#Cc3ccccc3)cc2O[C@@H]1CN(C)S(=O)(=O)c1cn(C)cn1	T cruzi growth-1 inconclusive, Pf Dd2 growth -87 | T cruzi growth-2 112 | T cruzi growth-3 inactive | NIH3T3 tox 41 | 3T3 cytotox 2 36
C[C@H](CO)N1C[C@H](C)[C@@H](CN(C)Cc2cccnc2)Oc2cc(-c3cccnc3)ccc2S1(=O)=O	T cruzi growth-1 101! | T cruzi growth-2 inactive | T cruzi growth-3 inactive | NIH3T3 tox inactive | 3T3 cytotox 2 64
Cc1noc(C)c1S(=O)(=O)Nc1ccc2c(c1)CC(=O)N([C@H](C)CO)C[C@H](C)[C@H](CN(C)S(C)(=O)=O)O2	none
CCNC(=O)C[C@@H]1CC[C@H]2[C@H](COc3ccc(NC(=O)Nc4ccccc4OC)cc3C(=O)N2C)O1	none
O=C(C[C@H]1CC[C@H]2[C@@H](COC[C@H](O)CN2Cc2cc(F)ccc2F)O1)N1CCc2ccccc2C1	T cruzi growth-1 97.7 | T cruzi growth-2 inactive | T cruzi growth-3 inactive | NIH3T3 tox inactive | 3T3 cytotox 2 inactive
C[C@@H]1CN([C@@H](C)CO)C(=O)Cc2cc(NC(=O)Nc3ccc(C(F)(F)F)cc3)ccc2O[C@H]1CN(C)Cc1ccc2c(c1)OCO2	none
Cc1ccc(S(=O)(=O)N(C)C[C@H]2OCCCC[C@H](C)Oc3ccc(NS(=O)(=O)c4ccc(Cl)cc4)cc3C(=O)N([C@H](C)CO)C[C@H]2C)cc1	T cruzi growth-1 108 | T cruzi growth-2 97 | T cruzi growth-3 109 | NIH3T3 tox inactive | 3T3 cytotox 2 inconclusive
C[C@@H]1CCCCO[C@@H](CN(C)CC2CC2)[C@H](C)CN([C@@H](C)CO)C(=O)c2cc(NC(=O)c3ccccc3)ccc2O1	none (no result: T cruzi growth-1)
C[C@@H]1CN([C@@H](C)CO)C(=O)c2cc(NC(=O)Nc3cccc4ccccc34)ccc2O[C@@H]1CN(C)Cc1ccc2c(c1)OCO2	none
OC[C@@H]1[C@H](c2ccc(C#Cc3ccccc3)cc2)[C@H]2CN(Cc3cncnc3)CCCCN12	T cruzi growth-1 118.5 | T cruzi growth-2 98.3 | T cruzi growth-3 101.7 | NIH3T3 tox 37.3 | 3T3 cytotox 2 102.0
CCCC#Cc1ccc([C@@H]2[C@H](CO)N3CCCCN(Cc4cccnc4)C[C@@H]23)cc1	T cruzi growth-1 102.9 | T cruzi growth-2 105.0 | T cruzi growth-3 inactive | NIH3T3 tox inactive | 3T3 cytotox 2 103.7
COCC(=O)N1CCCCN2[C@@H](CO)[C@@H](c3ccc(-c4ccc(C)cc4)cc3)[C@@H]2C1	T cruzi growth-1 106.7 | T cruzi growth-2 inactive | T cruzi growth-3 inactive | NIH3T3 tox inactive | 3T3 cytotox 2 26.2
CC(C)CC#Cc1ccc2c(c1)O[C@@H](CN(C)C(=O)Cc1ccccc1)[C@H](C)CN([C@H](C)CO)S2(=O)=O	T cruzi growth-1 129 | T cruzi growth-2 105 | T cruzi growth-3 99 | NIH3T3 tox inactive | 3T3 cytotox 2 107
COc1ccc(NC(=O)N2CCCCN3[C@H](CO)[C@H](c4ccc(C#Cc5ccccn5)cc4)[C@@H]3C2)cc1	Pf Dd2 growth inconclusive
COc1ccc(S(=O)(=O)Nc2ccc3c(c2)C(=O)N([C@@H](C)CO)C[C@H](C)[C@H](CN(C)S(=O)(=O)c2ccc(Cl)cc2)OCCCC[C@@H](C)O3)cc1	T cruzi growth-1 99 | T cruzi growth-2 104 | T cruzi growth-3 inactive | NIH3T3 tox inactive | 3T3 cytotox 2 inactive
CN(C)CC(=O)Nc1ccc2c(c1)[C@H]1C[C@@H](CC(=O)NCc3cccc(F)c3)O[C@H](CO)[C@H]1O2	none
O=C(Nc1ccc(F)cc1)N[C@H]1CC[C@@H](CCNC(=O)c2ccccc2F)O[C@@H]1CO	none (no result: T cruzi growth-1)
CCCNC(=O)N1C[C@H](C)[C@H](OC)CN(C)C(=O)c2cc(NC(=O)CC)ccc2OC[C@@H]1C	none (no result: C diff growth)
COc1ccc(NC(=O)Nc2ccc3c(c2)C(=O)N([C@@H](C)CO)C[C@@H](C)[C@@H](CN(C)C(=O)Cc2ccccc2)OCCCC[C@H](C)O3)cc1	none
C[C@H]1CN([C@@H](C)CO)S(=O)(=O)c2ccc(C#Cc3ccccn3)cc2O[C@@H]1CN(C)Cc1ccccc1	none

High-throughput results: PubChem, Broad Institute
